This is a sample that favours compounds with a hit; in the whole collection about 2.1% have one here.
ROMK primary: human ROMK K+ channel modulation, primary screen | AID 1918 | Tet-inducible ROMK, thallium flux fluorescence; actives lie on both sides | 130,000 compounds, 2% hits | B-score at 10 µM;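 active = signal ratio slope over the read window, or its plate-corrected B-score, at least 3 SD from the plate mean, either direction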;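 note: B-score of the F/F0 ratio slope over 7 to 12 s after thallium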
Target sequence (P48048 whole entry, looked up): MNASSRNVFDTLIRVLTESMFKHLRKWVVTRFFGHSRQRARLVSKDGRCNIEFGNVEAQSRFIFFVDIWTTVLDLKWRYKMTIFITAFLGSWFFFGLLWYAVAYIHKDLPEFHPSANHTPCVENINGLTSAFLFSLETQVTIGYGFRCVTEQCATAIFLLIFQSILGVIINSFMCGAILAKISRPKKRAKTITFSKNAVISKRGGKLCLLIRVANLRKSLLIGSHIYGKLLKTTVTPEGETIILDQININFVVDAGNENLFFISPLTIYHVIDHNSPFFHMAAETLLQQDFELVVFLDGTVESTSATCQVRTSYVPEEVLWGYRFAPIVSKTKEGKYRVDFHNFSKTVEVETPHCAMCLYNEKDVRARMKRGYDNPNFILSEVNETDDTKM
Calpain2 inh: inhibitors of pig calpain II. purified calpain II, fluorogenic peptide substrate, 30 min. inhibition, % at 16 µM. 220,000 compounds, 0.37% hits. AID 1236;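 active = inhibition above about 50%, limit read from the data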
Efa HMGR inh: inhibitors of class II HMG-CoA reductase from Enterococcus faecalis; purified E. faecalis HMGR, NADPH absorbance 340 nm kinetic; inhibition, % at 10 µM; 190,000 compounds, 0.41% hits; AID 1066;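 active = inhibition above a set limit, the median over all tested compounds plus 3 SD, cut at about 9.5% in these data; inconclusive = no clear call, values can overlap the other calls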;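 note: enzyme runs in reverse so mevalonate oxidation gives rising NADPH absorbance; 0% = complete reaction with DMSO and 100% = background rate lacking mevalonate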
HSV replic up: HSV replication enhancement; HSV replication augmentation in cells, fold increase; maximum fold increase; 220,000 compounds, 0.005% hits; AID 1956; in the data active = maximum fold increase above about 1.5; inconclusive = no clear call, values can overlap the other calls; tested in PC3 cells
Arbovirus inh: blocks arbovirus infection; AID 1251; arbovirus infection cell-based antiviral screen; 200,000 compounds, 0.37% hits; inhibition, % at 10 µM; in the data active = inhibition above about 30%
* hit, by the source's call.

For COc1ccc(S(=O)(=O)N2CC=C(C(=O)Nc3ccc(NC(C)=O)cc3)CC2)cc1 the results were ROMK primary -0.12, Calpain2 inh -7, Efa HMGR inh 22*, HSV replic up inactive and Arbovirus inh 16.
Screening Nc1nc(-c2ccco2)nn1S(=O)(=O)c1ccc(Cl)cc1 returned ROMK primary 0.44, Calpain2 inh 4, Efa HMGR inh 1, HSV replic up inactive and Arbovirus inh -1.
Screening CCCCn1c(-c2csc3c2CCC(C)C3)n[nH]c1=S (configuration not stated) returned Calpain2 inh 66*, Efa HMGR inh 1, HSV replic up inactive and Arbovirus inh 13.
Screening O=C1C(c2ccccc2)SC(=Nc2ccccc2)N1S(=O)(=O)c1ccccc1 (configuration not stated) returned ROMK primary 2.7, Calpain2 inh 54*, Efa HMGR inh -5, HSV replic up inactive and Arbovirus inh 1.
`CCOC(=O)C1=C(c2ccccc2)N(C)C(=O)NC1c1ccc(OC(F)F)c(OC)c1` (configuration not stated) gave ROMK primary -4.6*, Calpain2 inh -2, Efa HMGR inh 1, HSV replic up inactive and Arbovirus inh -5.
`Cc1cccc2cc(/C=C3\N=C(c4ccccc4)OC3=O)c(N3CCOCC3)nc12` gave ROMK primary -5*, Calpain2 inh -134, Efa HMGR inh -4 and Arbovirus inh 2.
`O=C(c1ccc(S(=O)(=O)N2CCc3ccccc3C2)cc1)N1CCCCC1` gave ROMK primary 0.18, Calpain2 inh -1, Efa HMGR inh -8, HSV replic up inactive and Arbovirus inh 10.
O=C(Nc1nnc(-c2ccccc2)o1)c1ccc(Cl)cc1 was read as ROMK primary 10*, Calpain2 inh 6, Efa HMGR inh -1, HSV replic up inactive and Arbovirus inh -7.
Screening CCOc1ccc(N=Nc2c(C)noc2C)cc1 returned ROMK primary 0.81, Calpain2 inh 16, Efa HMGR inh -11, HSV replic up inactive and Arbovirus inh -12.
For Cc1cc(NC(=O)CSc2nnc(-c3ccncc3)n2N)ccc1Br the results were Calpain2 inh 137*, Efa HMGR inh -5, HSV replic up inactive and Arbovirus inh 5.
`C=CCN(C)CC/C=C1\c2ccccc2CSc2ccccc21` gave ROMK primary -0.68, Calpain2 inh -5, Efa HMGR inh -3, HSV replic up inactive and Arbovirus inh -7.
COc1cccc(C2=CC(c3ccc(OC)c(OC)c3OC)n3nnnc3N2)c1 (configuration not stated) was read as Calpain2 inh 32, Efa HMGR inh -2, HSV replic up inactive and Arbovirus inh 2.
For CCSc1nnc(NC(=O)C(C(F)(F)F)C(F)(F)F)s1 the results were ROMK primary -0.03, Calpain2 inh -2, Efa HMGR inh 4, HSV replic up inactive and Arbovirus inh 10.
CC(C)CCN(C(=O)Nc1ccccc1)C(C)c1cccs1 (configuration not stated) was read as ROMK primary 0.076, Calpain2 inh 51*, Efa HMGR inh -1, HSV replic up inactive and Arbovirus inh -2.
`CNC(=S)NCCc1cc2c(OC)ccc(OC)c2[nH]c1=O` gave ROMK primary 0.037, Calpain2 inh -44, Efa HMGR inh -3, HSV replic up inactive and Arbovirus inh -1.
`Cc1cnc(NC(=O)c2cc3ccccc3o2)s1` gave ROMK primary -0.07, Calpain2 inh -23, Efa HMGR inh 30*, HSV replic up inactive and Arbovirus inh 3.
Cc1ccc(NC(=O)COc2ccc(Br)cc2CO)cc1 was read as Calpain2 inh 5, Efa HMGR inh -2, HSV replic up inactive and Arbovirus inh 36*.
`Clc1ccccc1-c1nnc2sc(-c3cccs3)nn12` gave ROMK primary -0.5, Calpain2 inh 52*, Efa HMGR inh -9, HSV replic up inactive and Arbovirus inh -12.
`CCOC(=O)c1ccc(Oc2nc(OC)nc(N(C)C)n2)cc1` gave Calpain2 inh -17, Efa HMGR inh 1, HSV replic up inactive and Arbovirus inh -2.
For Cc1ccc(NC2Sc3ccccc3NC2=O)cc1Cl (configuration not stated) the results were Calpain2 inh 17 and HSV replic up inactive.
Screening CCN(CCNCC(O)COCc1ccc(Cl)cc1)c1cccc(C)c1 (configuration not stated) returned Calpain2 inh 7, Efa HMGR inh 31*, HSV replic up inactive and Arbovirus inh -33.
For Cc1ccc(S(=O)(=O)N2CCN(c3ccnc4cc(Cl)ccc34)CC2)cc1C the results were ROMK primary 0.35, Calpain2 inh -88, Efa HMGR inh -4, HSV replic up inactive and Arbovirus inh 30*.
For COc1ccc(C2=CC(c3ccc(Cl)cc3)n3cnnc3N2)cc1OC (configuration not stated) the results were ROMK primary -2.9, Calpain2 inh inactive, Efa HMGR inh 4, HSV replic up inconclusive and Arbovirus inh 50*.
